Sampled rows, rich in hits. Any-hit rate of the full collection: about 11%.
PNC assembly inh: blocks assembly of the perinucleolar compartment; activity change (PNC), negative = inhibition, % at 10 µM; PC3M PTB-GFP, PNC prevalence imaging, 16 h; stronger effect = lower value; 140,000 tested, 3.1% active;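 active = readout at or below -70, meaning at least 70% loss of cells showing the perinucleolar compartment, a nuclear body marking cancer cells; inconclusive = readout between -30 and a set limit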
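Compounds are pinned in duplicate onto adhered PC3M cells stably expressing GFP-tagged PTB and incubated 16 h at 37 C. Cells are then fixed, nuclei stained with Hoechst, and PNC-positive cells counted.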
ALDH1A1 inh: blocks purified human ALDH1A1 activity. P00352. Purified ALDH1A1, NADH fluorescence, propionaldehyde substrate. Potency, µM (highest dose often 75.3 µM), hits mostly inhibitors. 220,000 tested, 7.3% active. AID 1030
Target sequence (P00352 whole entry, looked up): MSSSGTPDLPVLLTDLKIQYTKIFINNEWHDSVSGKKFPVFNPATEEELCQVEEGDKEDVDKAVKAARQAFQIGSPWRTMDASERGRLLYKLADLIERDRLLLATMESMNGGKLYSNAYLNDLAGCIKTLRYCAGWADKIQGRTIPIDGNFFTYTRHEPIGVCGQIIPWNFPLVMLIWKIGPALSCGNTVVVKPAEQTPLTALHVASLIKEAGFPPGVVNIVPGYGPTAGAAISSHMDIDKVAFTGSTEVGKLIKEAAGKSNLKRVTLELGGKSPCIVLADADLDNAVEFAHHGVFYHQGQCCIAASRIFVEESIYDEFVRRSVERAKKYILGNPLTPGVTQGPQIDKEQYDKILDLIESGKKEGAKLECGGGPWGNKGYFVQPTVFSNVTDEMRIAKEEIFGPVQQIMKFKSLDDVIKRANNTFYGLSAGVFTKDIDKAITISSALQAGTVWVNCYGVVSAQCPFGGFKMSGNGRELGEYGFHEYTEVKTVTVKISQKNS
HPGD inh: HPGD (human) dehydrogenase inhibition | AID 894 | P15428 | purified HPGD, NADH fluorescence kinetic, PGE2 substrate | Potency, µM, most hits filed as inhibitors | 150,000 tested, 4.3% active
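NADH formation kinetics: reaction with 30 uM PGE2 and 1 mM NAD+ (final), 20 nM enzyme, Tris-HCl pH 8 with Tween 20, after 15 min compound preincubation at room temperature. Fluorescence change, last versus first of five reads.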
Large screens that a line does not name were inactive; ! = repeats disagree. Unless noted, calls follow the shape of the dose curve; as a rule, active = well fitted inhibition curve with a large enough effect (not every such curve was filed as active); inconclusive = small, poorly fitted or top-dose-only effect, or another doubt; inactive = no such curve, though single readings can be large or run the other way.

CCC1CSC(Nc2ccc(C(=O)/C=C/c3ccc(OC)c(OC)c3)cc2)=N1 (configuration not stated)	ALDH1A1 inh inconclusive, HPGD inh 17.8µM
CC(O)CCC(=O)NNC(=S)Nc1ccccc1 (configuration not stated)	none (no result: PNC assembly inh, HPGD inh)
CCOc1ccc(NC(=O)C2CCC(CNc3c(N4CCC(C)CC4)c(=O)c3=O)CC2)cc1 (configuration not stated)	none (no result: PNC assembly inh, HPGD inh)
COc1ccccc1CNC(=O)C1CCC(CNc2c(N3CCOCC3)c(=O)c2=O)CC1 (configuration not stated)	none
Cn1c(=O)cc(SCC(=O)NCCC2=CCCCC2)c2ccccc21	ALDH1A1 inh inconclusive, HPGD inh 7.1µM
N[C@@H](CNO)C(=O)O	none (no result: PNC assembly inh)
O=C(CN1C(=O)C2C3CCC(C3)C2C1=O)NCc1ccco1 (configuration not stated)	none (no result: PNC assembly inh, HPGD inh)
CCCCNC(=S)Nc1cc([N+](=O)[O-])ccc1C	HPGD inh 14.1µM
Cc1ccc(/C=c2/sc3n(c2=O)CCCN=3)o1	ALDH1A1 inh 3.5µM
Cc1ccccc1OCC1CO1 (configuration not stated)	ALDH1A1 inh inconclusive (no result: PNC assembly inh)
CC(=O)N1CCc2cc(S(=O)(=O)CCC(=O)N3CCN(C(=O)c4ccco4)CC3)ccc21	ALDH1A1 inh 31.6µM
CCC(=O)Nc1ccc(NC(=S)Nc2ccccc2)cc1	PNC assembly inh inconclusive, ALDH1A1 inh inconclusive
C/C(=C\c1ccccc1)C(=O)NCc1ccco1	none (no result: PNC assembly inh, HPGD inh)
Cc1ccccc1SCCNC(=O)CCc1ccccc1	none (no result: PNC assembly inh, HPGD inh)
CCc1cc2c(=O)n(Cc3ccco3)c(SCC(=O)N(C)C3CCS(=O)(=O)C3)nc2s1 (configuration not stated)	ALDH1A1 inh 10µM (no result: PNC assembly inh, HPGD inh)
Cc1cccc2cc(CN(Cc3ccc(F)cc3)Cc3nnnn3C3CCCC3)c(=O)[nH]c12	ALDH1A1 inh 14µM
COc1cccc(C(=O)NCCCn2ccnc2)c1	none (no result: PNC assembly inh, HPGD inh)
O=C(CSc1nc(C2CCCCC2)nc2ccccc12)N1CCCC1	none (no result: PNC assembly inh, HPGD inh)
O=[N+]([O-])c1c(NCCCO)cc(SCc2ccco2)c2nonc12	ALDH1A1 inh inconclusive
CSc1nc(C)cc(Nc2ccc(O)c(CN3CCCCC3)c2)n1	none (no result: PNC assembly inh)
CCC1CCCCN1Cc1nc2c(c(=O)n(C)c(=O)n2C)n1CC(C)C (configuration not stated)	PNC assembly inh -95
CCCCN(C)C(=O)C1CCC(=O)N(c2cc(OC)c(OC)c(OC)c2)C1c1ccc(OC)cc1 (configuration not stated)	PNC assembly inh -100.0
COc1cccc(/C=N/NC(=O)c2ccc(=O)[nH]n2)c1O	none (no result: PNC assembly inh, HPGD inh)
Cc1ccc(N/N=C/c2cccnc2)cc1	ALDH1A1 inh inconclusive
c1csc(-c2nn3c(-c4ccncc4)nnc3s2)c1	PNC assembly inh inconclusive
CC(=O)/C(CN1CCCCC1)=N\O	PNC assembly inh inconclusive, ALDH1A1 inh 3.5µM
CC(C)(C)C(=O)Nc1cccc2[nH]ncc12	none (no result: PNC assembly inh, HPGD inh)
C=CC[C@@H]1C=C[C@@H](O/N=C(/C)CCC(=O)OC[C@@H]2O[C@H](C#Cc3ccccc3)C=C[C@@H]2Oc2ccc(C)cc2)[C@@H](CO)O1	none (no result: PNC assembly inh, HPGD inh)
Cc1ccc(S(=O)(=O)N(C)C)cc1NC(=S)N1CCN(Cc2ccc3c(c2)OCO3)CC1	none (no result: PNC assembly inh, HPGD inh)
CCOC(=O)c1cc2occc2n1CC(=O)N1CCCc2ccccc21	PNC assembly inh -83.6, ALDH1A1 inh 8.91µM
COc1ccc(Br)cc1C1CC(=O)N2CN(C)CSC2=C1C#N (configuration not stated)	ALDH1A1 inh 7.1µM, HPGD inh 13µM
O=C(NCc1ccncc1)C(=O)NC1CC1	none (no result: PNC assembly inh, HPGD inh)
Cc1nn(Cc2ccccc2Cl)c2sc(C(=O)OC3CCCC3=O)cc12 (configuration not stated)	ALDH1A1 inh 8.9µM
O=S(=O)(NC1CCCCC1Sc1ncccn1)c1ccccc1 (configuration not stated)	ALDH1A1 inh inconclusive
CC(=O)C(=Nc1ccc(Cl)cc1Cl)NNc1cccc(Cl)c1	PNC assembly inh inconclusive
CC1NC(=O)NC1CCCCCC(=O)NCCc1ccccc1 (configuration not stated)	PNC assembly inh inconclusive, ALDH1A1 inh inconclusive, HPGD inh 25µM
Cc1ccc(CSCCNS(=O)(=O)c2ccc(C)cc2)cc1	ALDH1A1 inh 10µM
CSc1nc(NC2CCCC2)c([N+](=O)[O-])c(NC2CCCC2)n1	none (no result: PNC assembly inh)
Cc1ccccc1Nc1nnc(SCC2CCCCO2)s1 (configuration not stated)	PNC assembly inh inconclusive
Cc1cc2[nH]c(=S)[nH]c2cc1C	PNC assembly inh inconclusive, ALDH1A1 inh 28µM, HPGD inh 14µM
COCCNS(=O)(=O)c1cc(C(=O)O)ccc1OC	none (no result: PNC assembly inh, HPGD inh)
COc1ccc(NC(=O)CSc2nnc(-c3ccccc3)n2N)cc1	PNC assembly inh -100.0
NC(=O)c1nn(-c2ccc(Cl)cc2Cl)c(=O)cc1O	none (no result: PNC assembly inh, HPGD inh)
O=C(CSc1oc(-c2ccco2)nc1S(=O)(=O)c1ccccc1)NCC1CCCO1 (configuration not stated)	none
Cn1c(SCC(=O)NCc2cccs2)nnc1-c1ccc(S(=O)(=O)N2CCCC2)cc1	none
Cc1cc(SCC(=O)c2ccccc2)nc2ccccc12	none (no result: PNC assembly inh)
O=C(NC1CCCCC1)C(c1ccc2ncccc2c1)N(Cc1ccc2c(c1)OCO2)C(=O)c1ccc2c(c1)OCCO2 (configuration not stated)	ALDH1A1 inh 28µM
O=C(CSc1nc2[nH]ncc2c(=O)[nH]1)N1CCCC1	PNC assembly inh inconclusive
FC(F)Sc1ccc(NC(=S)NC2CCCC2)cc1	none (no result: PNC assembly inh, HPGD inh)
COC(=O)C1(C(=O)OC)CC2=C[C@H](CC2=O)Cc2ccccc2[C@@H]1C[N+](=O)[O-]	none (no result: PNC assembly inh)
CC(N)=NCCCC[C@H](N)C(=O)O	none (no result: PNC assembly inh)
COc1ccc(CN2CCN(C(=O)c3ccco3)CC2)cc1OCc1ccccc1	none
N#Cc1c(N)nc(SCC(=O)C23CC4CC(CC(C4)C2)C3)c(C#N)c1-c1ccc(Cl)cc1	ALDH1A1 inh inconclusive, HPGD inh inconclusive
Cc1ccc(N=Nc2c(O)c3ccccc3[nH]c2=O)c(S(=O)(=O)N(C)C)c1	ALDH1A1 inh 14.1µM (no result: PNC assembly inh)
COc1cc2c(cc1O)-c1ccccc1CN(C)C2	none (no result: PNC assembly inh)
CCOc1ccc2c(c1)OC(c1ccc(OC)cc1)(C(F)(F)F)NC2=O (configuration not stated)	PNC assembly inh -92
COc1ccc(S(=O)(=O)Nc2c3ccccc3nc(=O)n2-c2ccccc2)cc1	PNC assembly inh inconclusive, ALDH1A1 inh inconclusive
CC(=O)Nc1ccc(S(=O)(=O)N(Cc2ccco2)CC2CCCO2)cc1 (configuration not stated)	ALDH1A1 inh 13µM
O=S(=O)(NC1CCCCC1Oc1ccccc1)c1ccccc1 (configuration not stated)	ALDH1A1 inh 16µM
COc1ccc(NC(=O)NCCN2C(=O)C3C4C=CC(C4)C3C2=O)cc1 (configuration not stated)	PNC assembly inh -82, ALDH1A1 inh inconclusive
Nc1nc(-c2ccccc2)c(-c2ccccc2)s1	ALDH1A1 inh inconclusive
CC/C(O)=C1\C(=O)CC(c2ccccc2)CC1=NCCc1c(C)[nH]c2ccc(C)cc12 (configuration not stated)	none
CSCCC1C(=O)OC2(C)CC(C)(C)NC(=S)N12 (configuration not stated)	PNC assembly inh -100.0
